Reference: PubChem BioAssay (Tox21)
Results filed as inconclusive are left out. Active and inactive are the calls of the source. Unless noted, the call rests on the fitted dose curve; in most records, active means well fitted curve in the direction sought with a large enough effect in the repeat runs; inconclusive means weak or mixed curves; inactive means no such curve, though single readings can be large; an effect the other way counts as inactive or inconclusive.

Experiments:
[1] = qHTS assay to identify small molecule antagonists of the peroxisome proliferator-activated receptor delta (PPARd) signaling pathway - cell viability counter screen (AID 743213); further: on the % scale 0 is the no-effect control and ±100 the full control effect; nearly all actives have a fitted effect of over 50% in size
Summary of the method: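 Viability counter-screen, qHTS format: PPARd-bla HEK293H, L165041 300 nM final, 17 h compound exposure at 37 C, CellTiter-Glo luminescence after 30 min RT.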

[2] = target: Bile acid receptor (Homo sapiens) (UniProt Q96RI1); assay: qHTS assay to identify small molecule antagonists of the farnesoid-X-receptor (FXR) signaling pathway (AID 743217; active means well fitted inhibition curve with a large enough effect in the signal ratio in the repeat runs, not every such curve was filed as active; the % refers to the signal ratio; further: on the % scale 0 is the no-effect control and ±100 the full control effect)
Summary of the method: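 FXR-UAS-bla HEK 293T cells (beta-lactamase reporter) given compound plus chenodeoxycholic acid (50 uM final), 16 h at 37C. LiveBLAzer B/G FRET substrate added for 2 h at room temperature; fluorescence read.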

[3] = qHTS assay to identify small molecule agonists of the farnesoid-X-receptor (FXR) signaling pathway - cell viability counter screen (AID 743218); further: on the % scale 0 is the no-effect control and ±100 the full control effect; nearly all actives have a fitted effect of over 45% in size
Summary of the method: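 FXR-UAS-bla HEK 293T cells exposed to compounds for 16 h at 37C. Cytotoxicity read in the same wells by CellTiter-Glo luminescence after 30 min at room temperature, following the beta-lactamase FRET read.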

[4] = qHTS assay to identify small molecule antagonists of the farnesoid-X-receptor (FXR) signaling pathway - cell viability counter screen (AID 743221; active means well fitted cell-killing curve with a large enough effect in the repeat runs, not every such curve was filed as active; further: on the % scale 0 is the no-effect control and ±100 the full control effect; nearly all actives have a fitted effect of over 50% in size)
Summary of the method: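 CellTiter-Glo, 30 min RT, luminescence; same wells as the LiveBLAzer FRET read. Cells: FXR-UAS-bla HEK 293T. Treatment: compound with chenodeoxycholic acid 50 uM final, 16 h at 37 C.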

[5] = target: Vitamin D3 receptor (Homo sapiens) (UniProt P11473); assay: qHTS assay to identify small molecule agonists of the vitamin D receptor (VDR) signaling pathway (AID 743222; calls by dose curve; further: on the % scale 0 is the no-effect control and ±100 the full control effect)
Summary of the method: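 VDR-bla cells plated 4 h at 37 C, then exposed to compounds for 16 h at 37 C. Beta-lactamase reporter activity measured by fluorescence after 2 h room-temperature loading with LiveBLAzer B/G FRET substrate.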

[6] = target: Vitamin D3 receptor (Homo sapiens) (UniProt P11473); assay: qHTS assay to identify small molecule antagonists of the vitamin D receptor (VDR) signaling pathway (AID 743223; active means well fitted inhibition curve with a large enough effect in the signal ratio in the repeat runs, not every such curve was filed as active; the % refers to the signal ratio; further: on the % scale 0 is the no-effect control and ±100 the full control effect)
Summary of the method: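 After VDR-bla cells are plated and left 4 h at 37C, DMSO-dissolved compounds and 3 nM (final) calcitriol agonist are added. Incubation continues 16 h at 37C; FRET beta-lactamase substrate then develops 2 h at room temperature.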

[7] = qHTS assay to identify small molecule antagonists of the vitamin D receptor (VDR) signaling pathway - cell viability counter screen (AID 743225); further: on the % scale 0 is the no-effect control and ±100 the full control effect; nearly all actives have a fitted effect of over 50% in size
Summary of the method: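 Cytotoxicity toward the VDR-bla HEK 293T line was scored by ATP-based CellTiter-Glo luminescence, read in the wells already used for the beta-lactamase readout after 16 h compound treatment under 3 nM 1-alpha,25-dihydroxyvitamin D3 stimulation.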

[8] = qHTS assay to identify small molecule agonists of the NFkB signaling pathway (AID 1159509; active means well fitted curve in the direction sought with a large enough effect in the signal ratio in the repeat runs, not every such curve was filed as active; the % refers to the signal ratio; further: series mostly up to about 61 µM; on the % scale 0 is the no-effect control and ±100 the full control effect)
Summary of the method: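 After overnight attachment, reporter cells received test compounds, DMSO or positive controls and were incubated 5 hr at 37 C. FRET substrate was then added for 1.5 hr at room temperature before dual-emission fluorescence reading.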

[9] = qHTS assay to identify small molecule agonists of the endoplasmic reticulum stress response signaling pathway (AID 1159516; active means well fitted activation curve with a large enough effect in the signal ratio in the repeat runs, not every such curve was filed as active; the % refers to the signal ratio; further: on the % scale 0 is the no-effect control and ±100 the full control effect)
Summary of the method: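 CellSensor ESRE-bla HeLa cells, 1,500 per well, plated overnight, then exposed to compounds for 5 hr at 37 C. Beta-lactamase reporter read with LiveBLAzer B/G FRET substrate after 2 hr at room temperature, 405 nm excitation, 460 and 530 nm emission.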

[10] = qHTS assay to identify small molecule agonists of the endoplasmic reticulum stress response signaling pathway - cell viability counter screen (AID 1159517; calls by dose curve;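 further: HeLa cells carrying an ER stress response element beta-lactamase reporter; series mostly up to about 61 µM; on the % scale 0 is the no-effect control and ±100 the full control effect; nearly all actives have a fitted effect of over 50% in size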)
Summary of the method: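 Cells, HeLa ESRE-bla; density, 1,500/well; dosing, 5 hr at 37 C, 5% CO2; readout, CellTiter-Glo luminescence after 30 min RT.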

[11] = qHTS assay to identify small molecule antagonists of the retinoid-related orphan receptor gamma (ROR-gamma) signaling pathway - cell viability counter screen (AID 1159520)
Summary of the method: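 Cytotoxicity was read from cellular ATP (CellTiter-Glo luminescence) after 16 hr at 37 C with 1 uM doxycycline induction. The inducer was added 2 hr after compound transfer to Tet-on ROR gamma CHO cells.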

[12] = target: Nuclear receptor ROR-gamma (Homo sapiens) (UniProt P51449); assay: qHTS assay to identify small molecule antagonists of the retinoid-related orphan receptor gamma (ROR-gamma) signaling pathway (AID 1159521)
Summary of the method: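 Readout: ONE-Glo luciferase luminescence, 30 min at room temperature. System: Tet-on RORγ CHO, RORE-LUC. Sequence: compound 2 h, doxycycline 1 uM final, 16 h at 37 C.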

[13] = qHTS assay to identify small molecule agonists of the AP-1 signaling pathway - cell viability counter screen (AID 1159525; calls by dose curve; further: nearly all actives have a fitted effect of over 55% in size)
Summary of the method: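 Luminescent ATP readout (Cell Titer Glo, 30 min RT), normalised to DMSO and tetra n-octyl ammonium bromide controls. Cells were ME-180 AP-1-bla in 0.5% dialyzed FBS Opti-MEM, with a 5 h, 37 °C compound exposure.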

[14] = target: Peroxisome proliferator-activated receptor delta (Homo sapiens) (UniProt Q03181); assay: qHTS assay to identify small molecule agonists of the peroxisome proliferator-activated receptor delta (PPARd) signaling pathway (AID 743212; calls by dose curve; further: on the % scale 0 is the no-effect control and ±100 the full control effect)
Summary of the method: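 HEK293H UAS-bla reporter cells, human PPARd system; compounds delivered in DMSO after 5 h plating, then at 37 C. Beta-lactamase FRET read, 2 h RT substrate step.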

[15] = target: Peroxisome proliferator-activated receptor delta (Homo sapiens) (UniProt Q03181); assay: qHTS assay to identify small molecule antagonists of the peroxisome proliferator-activated receptor delta (PPARd) signaling pathway (AID 743215; active means well fitted inhibition curve with a large enough effect in the signal ratio in the repeat runs, not every such curve was filed as active; the % refers to the signal ratio)
Summary of the method: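 PPARd-bla HEK293H cells (UAS-bla reporter) preincubated 5 h, then given compound plus 300 nM final L165041 agonist for 17 h at 37 C. Beta-lactamase activity read by LiveBLAzer B/G FRET substrate fluorescence after 2 h at room temperature.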

[16] = qHTS assay to identify small molecule agonists of the vitamin D receptor (VDR) signaling pathway - cell viability counter screen (AID 743224)
Summary of the method: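 VDR-bla cells, 4 h after plating, exposed to compounds for 16 h at 37C; viability then read in the same wells as CellTiter-Glo luminescence after 30 min at room temperature, following the bla FRET read.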

[17] = qHTS assay to identify small molecule agonists of the AP-1 signaling pathway (AID 1159526; calls by dose curve; further: on the % scale 0 is the no-effect control and ±100 the full control effect)
[18] = qHTS assay to identify small molecule agonists of the peroxisome proliferator-activated receptor delta (PPARd) signaling pathway - cell viability counter screen (AID 743211); further: on the % scale 0 is the no-effect control and ±100 the full control effect; nearly all actives have a fitted effect of over 55% in size
Summary of the method: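 Multiplexed format: after the 2 h room-temperature LiveBLAzer B/G FRET step, CellTiter-Glo was added to the same wells. Luminescence after 30 min gave cell viability; compound exposure was 17 h at 37C.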

[19] = target: Bile acid receptor (Homo sapiens) (UniProt Q96RI1); assay: qHTS assay to identify small molecule agonists of the farnesoid-X-receptor (FXR) signaling pathway (AID 743220; active means well fitted activation curve with a large enough effect in the signal ratio in the repeat runs, not every such curve was filed as active; the % refers to the signal ratio; further: on the % scale 0 is the no-effect control and ±100 the full control effect)
Summary of the method: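 Beta-lactamase reporter under UAS control in GeneBLAzer FXR HEK 293T cells (5000/well) measured with LiveBLAzer FRET substrate after 2 h at room temperature. Compound exposure lasted 16 h at 37C.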

Sequence of Vitamin D3 receptor (Homo sapiens) (P11473 whole entry, looked up): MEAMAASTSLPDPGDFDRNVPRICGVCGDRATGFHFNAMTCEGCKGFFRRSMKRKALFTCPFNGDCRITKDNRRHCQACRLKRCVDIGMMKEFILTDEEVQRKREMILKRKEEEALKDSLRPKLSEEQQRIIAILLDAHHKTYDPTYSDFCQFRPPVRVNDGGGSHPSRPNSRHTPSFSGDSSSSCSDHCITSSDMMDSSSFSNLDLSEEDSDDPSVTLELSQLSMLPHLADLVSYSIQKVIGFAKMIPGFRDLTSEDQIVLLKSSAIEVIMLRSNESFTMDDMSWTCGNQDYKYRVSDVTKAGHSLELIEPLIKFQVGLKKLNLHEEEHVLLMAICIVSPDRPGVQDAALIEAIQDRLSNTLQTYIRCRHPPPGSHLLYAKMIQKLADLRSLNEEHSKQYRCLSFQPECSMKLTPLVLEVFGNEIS
Sequence of Peroxisome proliferator-activated receptor delta (Homo sapiens) (Q03181 whole entry, looked up): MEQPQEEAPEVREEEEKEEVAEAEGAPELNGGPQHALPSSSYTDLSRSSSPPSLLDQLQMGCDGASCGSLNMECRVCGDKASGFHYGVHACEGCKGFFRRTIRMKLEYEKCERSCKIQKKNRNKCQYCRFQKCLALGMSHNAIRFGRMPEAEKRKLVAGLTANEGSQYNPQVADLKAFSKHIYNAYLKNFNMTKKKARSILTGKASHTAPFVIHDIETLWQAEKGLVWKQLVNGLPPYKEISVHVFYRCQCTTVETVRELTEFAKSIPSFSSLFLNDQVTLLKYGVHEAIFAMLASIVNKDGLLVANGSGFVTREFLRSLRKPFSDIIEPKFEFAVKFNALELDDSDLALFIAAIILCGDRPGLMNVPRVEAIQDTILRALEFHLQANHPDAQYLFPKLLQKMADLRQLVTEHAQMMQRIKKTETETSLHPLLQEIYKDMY
Sequence of Bile acid receptor (Homo sapiens) (Q96RI1 whole entry, looked up): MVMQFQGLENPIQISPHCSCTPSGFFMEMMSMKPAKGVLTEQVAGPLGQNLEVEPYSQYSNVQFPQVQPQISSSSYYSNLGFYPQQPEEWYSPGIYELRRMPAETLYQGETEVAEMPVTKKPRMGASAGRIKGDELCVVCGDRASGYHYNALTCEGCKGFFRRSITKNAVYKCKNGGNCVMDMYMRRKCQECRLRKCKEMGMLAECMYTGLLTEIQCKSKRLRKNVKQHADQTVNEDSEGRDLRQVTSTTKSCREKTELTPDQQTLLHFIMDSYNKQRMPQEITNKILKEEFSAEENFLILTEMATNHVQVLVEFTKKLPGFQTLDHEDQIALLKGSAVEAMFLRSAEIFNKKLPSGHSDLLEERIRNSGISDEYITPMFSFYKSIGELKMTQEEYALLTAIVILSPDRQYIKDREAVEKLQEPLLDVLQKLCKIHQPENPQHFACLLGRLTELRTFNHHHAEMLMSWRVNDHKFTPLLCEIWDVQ

O=C1OC(CCN2CCCCC2)OC1(c1ccccc1)c1ccccc1 (stereo not given)
inactive: outcome [1] | Potency [2] | Potency [3] | outcome [4] | outcome [5] | outcome [6] | outcome [7] | outcome [8] | outcome [9] | Potency [10] | Potency [11] | Potency [12] | Potency [13]

CN1CCC(O)(c2ccc(F)cc2)C(C(=O)c2ccc(F)cc2)C1 (stereo not given)
inactive: outcome [14] | outcome [1] | outcome [15] | Potency [3] | outcome [4] | outcome [5] | Potency [16] | outcome [7] | outcome [8] | outcome [9] | Potency [10] | Potency [11] | Potency [12] | Potency [13] | outcome [17]

CCOP(=S)(Oc1cnc(C(C)(C)C)nc1)OC(C)C (stereo not given)
inactive: outcome [14] | outcome [15] | outcome [4] | outcome [5] | outcome [6] | outcome [7] | outcome [8] | outcome [9] | Potency [10] | Potency [11] | Potency [12] | Potency [13]

OCCSCSCCO
inactive: Potency [18] | outcome [14] | outcome [1] | outcome [15] | outcome [4] | outcome [5] | outcome [6] | Potency [16] | outcome [7] | outcome [8] | outcome [9] | Potency [11] | Potency [12] | Potency [13] | outcome [17]

C#C[C@]1(O)C=C[C@H]2[C@@H]3CCC4=CC(=O)CC[C@@H]4[C@H]3CC[C@@]21CC
inactive: Potency [18] | outcome [14] | outcome [1] | Potency [3] | outcome [4] | outcome [5] | Potency [16] | outcome [7] | outcome [8] | outcome [9] | Potency [10] | Potency [11] | Potency [13] | outcome [17]

O=C(CCCN1CCC(n2c(=O)[nH]c3ccccc32)CC1)c1ccc(F)cc1
inactive: outcome [1] | Potency [3] | outcome [4] | outcome [5] | Potency [16] | outcome [7] | outcome [8] | outcome [9] | Potency [10] | Potency [11] | Potency [12] | Potency [13] | outcome [17]

[As]#[In]
inactive: Potency [18] | outcome [1] | outcome [4] | Potency [16] | outcome [7] | outcome [8] | outcome [9] | Potency [10] | Potency [11] | Potency [12] | Potency [13] | outcome [17]

OC(Cn1cncn1)(c1ccc(F)cc1)c1ccccc1F (stereo not given)
inactive: Potency [18] | outcome [14] | outcome [1] | Potency [3] | outcome [4] | outcome [5] | outcome [6] | Potency [16] | outcome [7] | outcome [8] | outcome [9] | Potency [10] | Potency [11] | Potency [12] | Potency [13] | outcome [17]

O=C(CCN1CC1)OCC(CO)(COC(=O)CCN1CC1)COC(=O)CCN1CC1
inactive: outcome [1] | Potency [2] | Potency [3] | outcome [19] | outcome [4] | Potency [16] | outcome [7] | outcome [8] | outcome [9] | Potency [10] | Potency [11] | Potency [12] | Potency [13] | outcome [17]

CC1=C(C(=O)O)N2C(=O)[C@@H](N)[C@H]2SC1
inactive: Potency [18] | outcome [14] | outcome [1] | outcome [15] | outcome [4] | outcome [6] | Potency [16] | outcome [7] | outcome [8] | outcome [9] | Potency [10] | activity, negative = cytotoxicity [11] 0.102% [at 19 µM] | activity change, negative = inhibition [12] 27.3% [at 19 µM] | viability change, negative = cytotoxic [13] 19.2% [at 15.8 µM] | activation [17] -1.04% [at 15.8 µM]

O=C(O)C(Br)CBr (stereo not given)
inactive: outcome [1] | outcome [15] | Potency [3] | outcome [4] | Potency [16] | outcome [7] | outcome [8] | outcome [9] | Potency [10] | Potency [11] | Potency [12] | Potency [13]

CCCCP(CCCC)CCCC
inactive: outcome [14] | outcome [1] | outcome [15] | Potency [2] | Potency [3] | outcome [4] | outcome [5] | outcome [6] | outcome [7] | outcome [8] | outcome [9] | Potency [10] | Potency [11] | Potency [12] | Potency [13] | outcome [17]

COC(=O)c1ccccc1S(=O)(=O)NC(=O)Nc1nc(C)cc(C)n1
inactive: Potency [18] | outcome [1] | outcome [4] | outcome [5] | outcome [6] | outcome [7] | outcome [8] | outcome [9] | Potency [10] | Potency [11] | Potency [13] | outcome [17]

COc1ccc(C(=O)N2CCCC2=O)cc1
inactive: Potency [18] | outcome [14] | outcome [1] | Potency [3] | outcome [4] | outcome [6] | Potency [16] | outcome [7] | outcome [8] | outcome [9] | Potency [10] | Potency [11] | Potency [12] | Potency [13] | outcome [17]

CCCCOC(=O)c1ccccc1C(=O)O
inactive: Potency [18] | outcome [14] | outcome [1] | Potency [2] | Potency [3] | outcome [19] | Potency [16] | outcome [7] | outcome [8] | outcome [9] | Potency [10] | Potency [11] | Potency [12] | Potency [13] | outcome [17]

CC(C)CC(N(C)C)C1(c2ccc(Cl)cc2)CCC1 (stereo not given)
inactive: outcome [14] | outcome [1] | outcome [15] | Potency [2] | Potency [3] | outcome [19] | outcome [4] | outcome [5] | outcome [6] | Potency [16] | outcome [7] | outcome [8] | outcome [9] | Potency [10] | Potency [11] | Potency [12] | Potency [13] | outcome [17]

CCOP(=S)(OCC)SCSP(=S)(OCC)OCC
inactive: Potency [18] | outcome [14] | outcome [1] | outcome [15] | Potency [3] | outcome [4] | outcome [5] | outcome [7] | outcome [8] | outcome [9] | Potency [11] | Potency [12] | Potency [13]

CCCSC(=O)N(CCC)CCC
inactive: Potency [18] | outcome [14] | outcome [1] | outcome [15] | Potency [3] | outcome [4] | outcome [5] | Potency [16] | outcome [7] | outcome [8] | outcome [9] | Potency [11] | Potency [12] | Potency [13] | outcome [17]
